Sampled rows, rich in hits. Any-hit rate of the full collection: about 2.9%.
HIF-2a block: HIF-2a reporter inhibitors, primary screen, luminescence, 786-0 RCC cells; 786-0 RCC cells HIF-2a reporter, luciferase luminescence, overnight; inhibition, % at 18.8 µM; 360,000 compounds, 0.72% hits; AID 624352, 2012;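 active = inhibition of the luminescence signal of 40% or more relative to plate controls, in a single-dose primary screen at 18.75 µM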
Shn3 3UTR inh: reduction of Shn3 3'UTR firefly luciferase signal, primary screen, Schnurri-3 inhibitor project, cell-based, Clone20 osteoblasts, set 2. Clone20 osteoblast Shn3 3'UTR firefly luciferase, 24 h. inhibition, % at 12.5 µM. 360,000 compounds, 0.52% hits;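 active = mean inhibition of at least 75% with every replicate also reaching 75%; inconclusive = mean inhibition at least 75% but some replicate below; inactive = mean inhibition below 75%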;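 note: 0% = median of neutral control wells and 100% = pilot-screen positive control compound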
EBV LMP1 NFkB: EBV LMP1-driven NF-kappaB luciferase reporter inhibitors, primary screen, cell-based, luminescence, single point; 350,000 compounds, 0.69% hits; inhibition, % at 12.5 µM; AID 504558, 2011; LMP1-induced NF-kappaB luciferase reporter cells; in the data active = inhibition above about 41%; inconclusive = no clear call, values can overlap the other calls;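 note: 0% = neutral control wells and 100% = reference inhibitor control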
KKLEB tox: cytotoxicity in KKLEB CF airway cells, primary screen, cytotoxicity control for CF NF-kB inhibitor project, cell-based, uHTS, fluorescence assay plates; KKLEB CF airway cells viability, ATPlite luminescence, overnight; active compounds read low; cells stimulated with P. aeruginosa culture filtrate; activity change (cytotoxicity), % at 5 µM; 360,000 compounds, 0.36% hits; AID 602141, 2011;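 active = corrected activity change at or below -50% at 5 µM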
Peg3 prom inh: Peg3 promoter-driven luciferase inhibitors, primary screen, cell-based, HeLa, luciferase luminescence; inhibition, % at 20 µM; AID 588405, 2011; 360,000 compounds, 1.7% hits; HeLa PEG-Prom luciferase reporter, overnight;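 active = inhibition of at least 50% at 20 µM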
CF NFkB block: inhibitors of PAF-induced NF-kB signaling, primary screen, cell-based, GFP fluorescence, uHTS; KKLEB NF-kB-GFP reporter, GFP fluorescence overnight; AID 588850, 2011; inhibition, % at 5 µM; 360,000 compounds, 0.86% hits;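 active = at least 50% inhibition at 5 µM, scaled per plate between neutral and stimulator controls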;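 note: PAF is a Pseudomonas aeruginosa culture filtrate used as stimulus; plate controls were PAF-stimulated DMSO wells for no effect and unstimulated DMSO wells for full effect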
* hit, by the source's call; u = inconclusive; x = not tested or not shown.

SMILES | HIF-2a block | Shn3 3UTR inh | EBV LMP1 NFkB | KKLEB tox | Peg3 prom inh | CF NFkB block
Cc1cc(C)nc(Nc2nc3ccccc3o2)n1 | -112 | -30 | -12 | 2 | -41 | -17
Cc1oc(=O)c(NC(=O)c2ccc(Cl)cc2)cc1C(=O)c1ccccc1 | -35 | 94* | -4 | -2 | -13 | -7
O=C(O)C1CCN(C(=O)Cc2ccccc2)CC1 | 17 | -4 | -4 | -9 | 15 | 8
Cc1nn2cc(-c3ccc(-c4ccccc4)cc3)nc2s1 | -207 | 0 | -7 | -1 | -195 | -29
CCCCNC(=O)c1onc(CSc2cccc3ccccc23)c1C(=O)O | -1 | 4 | -4 | -14 | 10 | -26
CCOc1ccc(OCc2cccc(C(=O)N3CCCC3)c2)cc1 | -36 | -31 | 54* | 4 | -145 | -29
O=C(c1[nH]c(C(F)(F)F)nc1-c1ccccc1)N1CCN(c2ccccc2)CC1 | 8 | 5 | x | -12 | 22 | 6
CC(=O)c1ccc(OCC(=O)NCC2(N3CCCCC3)CCCCC2)cc1 | 12 | x | 7 | 5 | 4 | 23
C=CCn1c(SCC(=O)c2ccc(CNC(C)=O)o2)nc2ccccc2c1=O | 18 | -19 | 82* | 1 | 4 | -7
COc1ccc(C(=O)Nc2ccccc2C(=O)N/N=C/c2cccc3ccccc23)cc1 | -36 | -18 | 33 | -88* | -65 | -6
COc1ccccc1NC(=O)N1CCN(c2ccnc3cc(Cl)ccc23)CC1 | 16 | 15 | 21 | -1 | -3 | 6
Cc1cc(C)n(-c2nc(NCCN(C)C)c3c4c(sc3n2)CCCC4)n1 | -66 | 20 | 3 | -25 | 103* | 27
Cc1[nH][nH]c(=O)c1C(c1c(C)[nH][nH]c1=O)c1cn(Cc2ccccc2Cl)c2ccccc12 | 14 | 5 | -8 | -37 | 56* | 68*
Cc1ccc(S(=O)(=O)N(C(=O)c2ccncc2)c2ccc(OC(=O)c3ccncc3)c3ccccc23)c(C)c1 | 40 | 14 | 3 | -4 | 51* | 21
CC(C)(C)C(=O)Nc1ccc(S(=O)(=O)N2CCC(c3nc4ccccc4[nH]3)CC2)cc1 | 22 | 16 | 8 | 2 | 25 | 3
NC(=O)c1cccc(Nc2nc(C(N)Cc3ccc(C(F)(F)F)cc3)cs2)n1 (centres undefined) | -14 | 33 | x | -10 | 27 | -11
CCCCNC(=S)Nc1cccc(S(=O)(=O)NC2=NCCC2)c1 | 2 | -8 | -2 | 14 | 14 | -3
COc1ccc(S(=O)(=O)N2CCCCC2)cc1NC(=O)CNc1ccccc1N1CCCC1=O | 9 | -13 | -6 | -3 | 11 | 11
Nc1[nH]nc2nc(N3CCCC3)nc(-c3ccccc3)c12 | 18 | -16 | 4 | -7 | 5 | 14
C(=N\Nc1nncc2ccccc12)/c1ccccn1 | -45 | 68 | 30 | -29 | 19 | 66*
COc1ccc(-n2nc(C(=O)NCC(=O)Nc3ccccn3)c3ccccc3c2=O)cc1Cl | 18 | 8 | -2 | -25 | 23 | 26
COc1ccc(CNC(=O)C(C)OC(=O)CO/N=C(\C)c2ccc3c(c2)OCO3)cc1 (centres undefined) | 2 | -5 | 5 | -2 | 1 | 13
CN(C)S(=O)(=O)c1cccc(NC(=S)N/N=C/c2cc(Br)ccc2O)c1 | -5 | 91* | 49* | 4 | 54* | 6
Cn1c2ccccc2c(=O)c2cc(C#Cc3ccsc3)ccc21 | -113 | -89 | -27 | -21 | -73 | -6
C=CC[n+]1c(-c2ccc(OC)c(OC)c2)csc1NNC(=O)Nc1ccccc1 | 21 | 90* | 38 | -10 | 36 | 3
COCC(C)NC(=O)CCS(=O)(=O)c1nc(-c2ccc(OC)cc2)cc(C(F)(F)F)n1 (centres undefined) | 94* | -9 | -23 | -76* | 110* | 86*
CN1CCN(Cc2cc(COCc3ccccc3)c3cccnc3c2O)CC1 | 11 | 74 | 58* | 5 | 41 | 9

High-throughput results (PubChem BioAssay)
